Measured values taken from PMC7862700, “An all-to-all approach to the identification of sequence-specific readers for epigenetic DNA modifications on cytosine”.

How the values were obtained:
Assay in all cases: DAPPL (digital affinity profiling via proximity ligation, sequencing); 10 mM Tris-HCl pH 7.5, 50 mM NaCl, 1 mM DTT, 4% glycerol, room temperature, 30 min; GST-TFs on glutathione beads, 16-mer random dsDNA library, 0.1% formaldehyde crosslink after washing; high values mean tight binding
Details in all cases: protein: recombinant; tags: N-terminal GST; dsDNA, one strand shown
ERF = molecular target: T1, ERF (Homo sapiens, UniProt P50548 1-548)
T1 sequence: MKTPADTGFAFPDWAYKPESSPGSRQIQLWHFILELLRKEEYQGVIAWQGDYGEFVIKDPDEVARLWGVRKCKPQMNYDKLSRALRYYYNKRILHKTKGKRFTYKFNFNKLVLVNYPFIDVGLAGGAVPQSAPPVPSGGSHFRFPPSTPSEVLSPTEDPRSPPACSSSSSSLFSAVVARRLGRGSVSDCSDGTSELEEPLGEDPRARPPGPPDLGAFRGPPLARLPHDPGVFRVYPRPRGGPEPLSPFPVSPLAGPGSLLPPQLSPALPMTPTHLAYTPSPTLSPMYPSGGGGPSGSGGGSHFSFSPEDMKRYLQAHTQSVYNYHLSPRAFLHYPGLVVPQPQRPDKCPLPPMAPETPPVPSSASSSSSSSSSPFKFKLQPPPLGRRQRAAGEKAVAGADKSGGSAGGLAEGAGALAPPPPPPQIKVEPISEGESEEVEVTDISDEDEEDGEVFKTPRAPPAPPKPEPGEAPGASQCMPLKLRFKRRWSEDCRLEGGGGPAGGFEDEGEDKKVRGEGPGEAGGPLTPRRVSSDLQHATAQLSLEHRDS
How it was run: (§1)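 Yeast served to express human transcription factors as GST fusions, which were then captured on glutathione beads and labelled with DNA barcodes. Pooled with a tag-only sample, they were incubated with 200 nmole of a 16-mer random double-stranded DNA library for 30 min at room temperature in Tris/NaCl/DTT/glycerol buffer, washed, crosslinked with 0.1% formaldehyde, ligated by proximity, amplified by PCR and sequenced. Dividing each hexamer's read frequency for a factor by its frequency for the tag-only sample gives the binding signal.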

ETV3L = molecular target: T2, ETV3L (Homo sapiens, UniProt Q6ZN32 1-361)
T2 sequence: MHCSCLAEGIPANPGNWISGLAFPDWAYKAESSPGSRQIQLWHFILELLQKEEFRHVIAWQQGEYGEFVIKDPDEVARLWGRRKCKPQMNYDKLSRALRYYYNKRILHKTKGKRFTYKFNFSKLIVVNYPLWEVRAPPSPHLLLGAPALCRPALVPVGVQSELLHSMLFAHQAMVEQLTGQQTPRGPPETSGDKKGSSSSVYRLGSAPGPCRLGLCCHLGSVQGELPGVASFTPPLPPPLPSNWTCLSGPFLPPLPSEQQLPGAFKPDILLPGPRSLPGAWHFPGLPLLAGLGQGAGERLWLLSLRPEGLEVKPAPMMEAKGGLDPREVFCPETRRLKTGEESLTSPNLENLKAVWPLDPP
How it was run: as §1

ETS2 = molecular target: T3, ETS2 (Homo sapiens, UniProt P15036 1-469)
T3 sequence: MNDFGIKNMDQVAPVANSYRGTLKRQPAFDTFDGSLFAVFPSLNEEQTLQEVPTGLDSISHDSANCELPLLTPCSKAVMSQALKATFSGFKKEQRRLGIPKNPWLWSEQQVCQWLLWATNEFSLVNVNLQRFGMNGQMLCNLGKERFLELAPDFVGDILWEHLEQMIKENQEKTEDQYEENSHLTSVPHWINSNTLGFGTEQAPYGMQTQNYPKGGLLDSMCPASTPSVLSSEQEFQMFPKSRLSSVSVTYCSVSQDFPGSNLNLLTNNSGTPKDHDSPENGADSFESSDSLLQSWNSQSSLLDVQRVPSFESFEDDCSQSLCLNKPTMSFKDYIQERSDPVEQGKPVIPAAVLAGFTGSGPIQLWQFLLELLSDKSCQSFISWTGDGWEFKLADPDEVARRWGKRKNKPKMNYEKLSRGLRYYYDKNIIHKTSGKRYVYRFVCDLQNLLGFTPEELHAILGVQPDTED
How it was run: as §1

SPDEF = molecular target: T4, SPDEF (Homo sapiens, UniProt O95238 1-335)
T4 sequence: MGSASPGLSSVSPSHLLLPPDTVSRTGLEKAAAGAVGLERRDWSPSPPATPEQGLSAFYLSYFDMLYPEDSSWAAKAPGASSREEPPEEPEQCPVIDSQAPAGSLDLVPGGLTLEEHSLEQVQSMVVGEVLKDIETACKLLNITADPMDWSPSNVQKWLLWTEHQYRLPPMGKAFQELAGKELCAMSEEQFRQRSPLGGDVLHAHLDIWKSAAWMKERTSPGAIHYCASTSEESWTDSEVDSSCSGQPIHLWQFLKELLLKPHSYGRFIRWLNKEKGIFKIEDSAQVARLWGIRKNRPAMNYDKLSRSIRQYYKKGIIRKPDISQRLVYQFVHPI
How it was run: as §1

ETV7 = molecular target: T5, ETV7 (Homo sapiens, UniProt Q9Y603 1-341)
T5 sequence: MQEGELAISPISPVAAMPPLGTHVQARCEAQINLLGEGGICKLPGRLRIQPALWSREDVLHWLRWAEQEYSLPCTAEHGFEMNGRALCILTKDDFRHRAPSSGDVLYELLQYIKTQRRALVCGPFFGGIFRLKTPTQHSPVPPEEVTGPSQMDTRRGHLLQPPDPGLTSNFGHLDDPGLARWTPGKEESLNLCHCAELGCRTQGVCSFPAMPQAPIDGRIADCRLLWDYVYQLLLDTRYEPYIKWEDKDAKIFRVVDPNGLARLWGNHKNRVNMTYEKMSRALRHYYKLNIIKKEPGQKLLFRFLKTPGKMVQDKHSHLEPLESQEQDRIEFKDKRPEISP
How it was run: as §1

ELF5 = molecular target: T6, ELF5 (Homo sapiens, UniProt Q9UKW6-2 1-255)
T6 sequence: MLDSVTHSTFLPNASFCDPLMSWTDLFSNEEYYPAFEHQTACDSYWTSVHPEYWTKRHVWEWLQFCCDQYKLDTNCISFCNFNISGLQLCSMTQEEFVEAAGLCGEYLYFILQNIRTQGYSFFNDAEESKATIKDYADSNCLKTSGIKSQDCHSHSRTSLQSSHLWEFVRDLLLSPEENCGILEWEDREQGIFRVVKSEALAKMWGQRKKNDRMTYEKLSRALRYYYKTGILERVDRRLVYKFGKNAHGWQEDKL
How it was run: as §1

ETV3 = molecular target: T7, ETV3 (Homo sapiens, UniProt P41162-2 1-143)
T7 sequence: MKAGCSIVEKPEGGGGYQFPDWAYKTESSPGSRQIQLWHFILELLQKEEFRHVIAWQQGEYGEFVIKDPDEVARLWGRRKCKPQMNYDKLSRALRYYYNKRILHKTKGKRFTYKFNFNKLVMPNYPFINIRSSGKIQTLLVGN
How it was run: as §1

ETV6 = ETV6 (Homo sapiens, UniProt P41212 1-452)
Sequence of ETV6 (P41212 whole entry): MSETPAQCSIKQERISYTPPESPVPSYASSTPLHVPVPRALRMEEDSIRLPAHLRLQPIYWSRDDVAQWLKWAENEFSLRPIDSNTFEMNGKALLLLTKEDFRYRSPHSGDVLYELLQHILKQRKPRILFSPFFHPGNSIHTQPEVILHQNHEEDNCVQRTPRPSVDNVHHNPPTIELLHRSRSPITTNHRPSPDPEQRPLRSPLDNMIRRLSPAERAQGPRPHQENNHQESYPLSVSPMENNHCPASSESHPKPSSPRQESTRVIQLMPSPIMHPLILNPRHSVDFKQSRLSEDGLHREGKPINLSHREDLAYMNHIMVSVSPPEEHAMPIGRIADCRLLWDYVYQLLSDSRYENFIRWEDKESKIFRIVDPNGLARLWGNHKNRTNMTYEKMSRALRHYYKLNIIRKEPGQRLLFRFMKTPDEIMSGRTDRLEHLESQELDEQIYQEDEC
How it was run: as §1

Sequence | binding signal (ERF) | binding signal (ETV3L) | binding signal (ETS2) | binding signal (SPDEF) | binding signal (ETV7) | binding signal (ELF5) | binding signal (ETV3) | binding signal (ETV6)
CCTCGT | 1.23 fold enrichment (6-mer frequency, TF over GST control) | 1.2 fold enrichment (6-mer frequency, TF over GST control) | 1.25 fold enrichment (6-mer frequency, TF over GST control) | 1.19 fold enrichment (6-mer frequency, TF over GST control) | 1.17 fold enrichment (6-mer frequency, TF over GST control) | 1.4 fold enrichment (6-mer frequency, TF over GST control) | 1.27 fold enrichment (6-mer frequency, TF over GST control) | 1.23 fold enrichment (6-mer frequency, TF over GST control)
TTTCAA | 1.22 fold enrichment (6-mer frequency, TF over GST control) | 1.28 fold enrichment (6-mer frequency, TF over GST control) | 1.24 fold enrichment (6-mer frequency, TF over GST control) | 1.16 fold enrichment (6-mer frequency, TF over GST control) | 1.3 fold enrichment (6-mer frequency, TF over GST control) | 1.26 fold enrichment (6-mer frequency, TF over GST control) | 1.31 fold enrichment (6-mer frequency, TF over GST control) | 1.21 fold enrichment (6-mer frequency, TF over GST control)
CGCCTC | 1.37 fold enrichment (6-mer frequency, TF over GST control) | 1.49 fold enrichment (6-mer frequency, TF over GST control) | 1.27 fold enrichment (6-mer frequency, TF over GST control) | 1.39 fold enrichment (6-mer frequency, TF over GST control) | 1.26 fold enrichment (6-mer frequency, TF over GST control) | 1.43 fold enrichment (6-mer frequency, TF over GST control) | 1.37 fold enrichment (6-mer frequency, TF over GST control) | 1.42 fold enrichment (6-mer frequency, TF over GST control)
TTTAAT | 1.33 fold enrichment (6-mer frequency, TF over GST control) | 1.37 fold enrichment (6-mer frequency, TF over GST control) | 1.37 fold enrichment (6-mer frequency, TF over GST control) | 1.17 fold enrichment (6-mer frequency, TF over GST control) | 1.46 fold enrichment (6-mer frequency, TF over GST control) | 1.28 fold enrichment (6-mer frequency, TF over GST control) | 1.21 fold enrichment (6-mer frequency, TF over GST control) | 1.28 fold enrichment (6-mer frequency, TF over GST control)
TATAAC | 1.18 fold enrichment (6-mer frequency, TF over GST control) | 1.21 fold enrichment (6-mer frequency, TF over GST control) | 1.25 fold enrichment (6-mer frequency, TF over GST control) | 1.25 fold enrichment (6-mer frequency, TF over GST control) | 1.26 fold enrichment (6-mer frequency, TF over GST control) | 1.25 fold enrichment (6-mer frequency, TF over GST control) | 1.25 fold enrichment (6-mer frequency, TF over GST control) | 1.19 fold enrichment (6-mer frequency, TF over GST control)
ATGGAA | 1.23 fold enrichment (6-mer frequency, TF over GST control) | 1.18 fold enrichment (6-mer frequency, TF over GST control) | 1.23 fold enrichment (6-mer frequency, TF over GST control) | 1.2 fold enrichment (6-mer frequency, TF over GST control) | 1.35 fold enrichment (6-mer frequency, TF over GST control) | 1.13 fold enrichment (6-mer frequency, TF over GST control) | 1.2 fold enrichment (6-mer frequency, TF over GST control) | 1.28 fold enrichment (6-mer frequency, TF over GST control)
CCGGAA | 4.48 fold enrichment (6-mer frequency, TF over GST control) | 5.28 fold enrichment (6-mer frequency, TF over GST control) | 5.63 fold enrichment (6-mer frequency, TF over GST control) | 6.22 fold enrichment (6-mer frequency, TF over GST control) | 5.01 fold enrichment (6-mer frequency, TF over GST control) | 6.42 fold enrichment (6-mer frequency, TF over GST control) | 6.2 fold enrichment (6-mer frequency, TF over GST control) | 6.11 fold enrichment (6-mer frequency, TF over GST control)
TTCATC | 1.21 fold enrichment (6-mer frequency, TF over GST control) | 1.24 fold enrichment (6-mer frequency, TF over GST control) | 1.17 fold enrichment (6-mer frequency, TF over GST control) | 1.36 fold enrichment (6-mer frequency, TF over GST control) | 1.25 fold enrichment (6-mer frequency, TF over GST control) | 1.23 fold enrichment (6-mer frequency, TF over GST control) | 1.26 fold enrichment (6-mer frequency, TF over GST control) | 1.23 fold enrichment (6-mer frequency, TF over GST control)
GGCCTA | 1.19 fold enrichment (6-mer frequency, TF over GST control) | 1.15 fold enrichment (6-mer frequency, TF over GST control) | 1.19 fold enrichment (6-mer frequency, TF over GST control) | 1.29 fold enrichment (6-mer frequency, TF over GST control) | 1.26 fold enrichment (6-mer frequency, TF over GST control) | 1.13 fold enrichment (6-mer frequency, TF over GST control) | 1.3 fold enrichment (6-mer frequency, TF over GST control) | 1.17 fold enrichment (6-mer frequency, TF over GST control)
GAAGCT | 1.59 fold enrichment (6-mer frequency, TF over GST control) | 1.58 fold enrichment (6-mer frequency, TF over GST control) | 1.54 fold enrichment (6-mer frequency, TF over GST control) | 1.51 fold enrichment (6-mer frequency, TF over GST control) | 1.54 fold enrichment (6-mer frequency, TF over GST control) | 1.71 fold enrichment (6-mer frequency, TF over GST control) | 1.75 fold enrichment (6-mer frequency, TF over GST control) | 1.59 fold enrichment (6-mer frequency, TF over GST control)
GTACAA | 1.03 fold enrichment (6-mer frequency, TF over GST control) | 1.09 fold enrichment (6-mer frequency, TF over GST control) | 1.1 fold enrichment (6-mer frequency, TF over GST control) | 1.06 fold enrichment (6-mer frequency, TF over GST control) | 1.12 fold enrichment (6-mer frequency, TF over GST control) | 1.03 fold enrichment (6-mer frequency, TF over GST control) | 1.11 fold enrichment (6-mer frequency, TF over GST control) | 1.15 fold enrichment (6-mer frequency, TF over GST control)
TGTGCC | 1.01 fold enrichment (6-mer frequency, TF over GST control) | 1.19 fold enrichment (6-mer frequency, TF over GST control) | 1.07 fold enrichment (6-mer frequency, TF over GST control) | 1.17 fold enrichment (6-mer frequency, TF over GST control) | 1.04 fold enrichment (6-mer frequency, TF over GST control) | 1.05 fold enrichment (6-mer frequency, TF over GST control) | 1.13 fold enrichment (6-mer frequency, TF over GST control) | 1.21 fold enrichment (6-mer frequency, TF over GST control)
GTCCCC | 1.23 fold enrichment (6-mer frequency, TF over GST control) | 1.15 fold enrichment (6-mer frequency, TF over GST control) | 1.15 fold enrichment (6-mer frequency, TF over GST control) | 1.14 fold enrichment (6-mer frequency, TF over GST control) | 1.27 fold enrichment (6-mer frequency, TF over GST control) | 1.13 fold enrichment (6-mer frequency, TF over GST control) | 1.14 fold enrichment (6-mer frequency, TF over GST control) | 1.24 fold enrichment (6-mer frequency, TF over GST control)
GATATC | 1.56 fold enrichment (6-mer frequency, TF over GST control) | 1.46 fold enrichment (6-mer frequency, TF over GST control) | 1.49 fold enrichment (6-mer frequency, TF over GST control) | 1.92 fold enrichment (6-mer frequency, TF over GST control) | 1.34 fold enrichment (6-mer frequency, TF over GST control) | 1.74 fold enrichment (6-mer frequency, TF over GST control) | 1.61 fold enrichment (6-mer frequency, TF over GST control) | 1.51 fold enrichment (6-mer frequency, TF over GST control)
CCGGTT | 1.82 fold enrichment (6-mer frequency, TF over GST control) | 1.94 fold enrichment (6-mer frequency, TF over GST control) | 1.96 fold enrichment (6-mer frequency, TF over GST control) | 2.99 fold enrichment (6-mer frequency, TF over GST control) | 1.77 fold enrichment (6-mer frequency, TF over GST control) | 2.37 fold enrichment (6-mer frequency, TF over GST control) | 2.05 fold enrichment (6-mer frequency, TF over GST control) | 2.19 fold enrichment (6-mer frequency, TF over GST control)
